Broadly, the inhibition is the relative decrease from the control value, in per cent.

Our source for the inhibition values is ChEMBL document CHEMBL1961873, “Compounds: GSK PKIS; Assays: Nanosyn kinase panel” (2012).

Assay [1] addresses T1, Inhibitor of nuclear factor kappa-B kinase subunit epsilon (Homo sapiens) (UniProt Q14164).
T1 sequence (whole entry): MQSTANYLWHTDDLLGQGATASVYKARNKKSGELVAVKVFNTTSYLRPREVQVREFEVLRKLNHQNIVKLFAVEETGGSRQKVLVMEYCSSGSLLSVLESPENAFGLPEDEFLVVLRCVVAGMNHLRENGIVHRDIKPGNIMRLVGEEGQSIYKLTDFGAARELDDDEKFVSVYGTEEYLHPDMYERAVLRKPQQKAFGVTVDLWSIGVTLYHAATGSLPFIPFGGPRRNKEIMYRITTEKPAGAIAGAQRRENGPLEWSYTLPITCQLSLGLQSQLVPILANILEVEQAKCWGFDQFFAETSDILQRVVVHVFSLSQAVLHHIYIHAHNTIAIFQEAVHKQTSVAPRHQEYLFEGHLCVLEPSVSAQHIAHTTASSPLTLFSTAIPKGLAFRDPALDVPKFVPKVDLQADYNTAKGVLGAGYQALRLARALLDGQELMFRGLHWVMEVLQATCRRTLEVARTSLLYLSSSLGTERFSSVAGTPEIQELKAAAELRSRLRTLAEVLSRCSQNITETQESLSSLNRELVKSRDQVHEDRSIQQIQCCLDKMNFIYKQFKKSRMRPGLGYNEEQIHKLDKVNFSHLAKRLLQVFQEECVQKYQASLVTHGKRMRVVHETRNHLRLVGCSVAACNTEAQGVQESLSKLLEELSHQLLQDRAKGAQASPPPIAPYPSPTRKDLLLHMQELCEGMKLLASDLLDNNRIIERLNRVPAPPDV
Particulars: at 1 µM.

The target of assay [2] is T2, Serine/threonine-protein kinase Nek1 (Homo sapiens) (UniProt Q96PY6).
T2 sequence (whole entry): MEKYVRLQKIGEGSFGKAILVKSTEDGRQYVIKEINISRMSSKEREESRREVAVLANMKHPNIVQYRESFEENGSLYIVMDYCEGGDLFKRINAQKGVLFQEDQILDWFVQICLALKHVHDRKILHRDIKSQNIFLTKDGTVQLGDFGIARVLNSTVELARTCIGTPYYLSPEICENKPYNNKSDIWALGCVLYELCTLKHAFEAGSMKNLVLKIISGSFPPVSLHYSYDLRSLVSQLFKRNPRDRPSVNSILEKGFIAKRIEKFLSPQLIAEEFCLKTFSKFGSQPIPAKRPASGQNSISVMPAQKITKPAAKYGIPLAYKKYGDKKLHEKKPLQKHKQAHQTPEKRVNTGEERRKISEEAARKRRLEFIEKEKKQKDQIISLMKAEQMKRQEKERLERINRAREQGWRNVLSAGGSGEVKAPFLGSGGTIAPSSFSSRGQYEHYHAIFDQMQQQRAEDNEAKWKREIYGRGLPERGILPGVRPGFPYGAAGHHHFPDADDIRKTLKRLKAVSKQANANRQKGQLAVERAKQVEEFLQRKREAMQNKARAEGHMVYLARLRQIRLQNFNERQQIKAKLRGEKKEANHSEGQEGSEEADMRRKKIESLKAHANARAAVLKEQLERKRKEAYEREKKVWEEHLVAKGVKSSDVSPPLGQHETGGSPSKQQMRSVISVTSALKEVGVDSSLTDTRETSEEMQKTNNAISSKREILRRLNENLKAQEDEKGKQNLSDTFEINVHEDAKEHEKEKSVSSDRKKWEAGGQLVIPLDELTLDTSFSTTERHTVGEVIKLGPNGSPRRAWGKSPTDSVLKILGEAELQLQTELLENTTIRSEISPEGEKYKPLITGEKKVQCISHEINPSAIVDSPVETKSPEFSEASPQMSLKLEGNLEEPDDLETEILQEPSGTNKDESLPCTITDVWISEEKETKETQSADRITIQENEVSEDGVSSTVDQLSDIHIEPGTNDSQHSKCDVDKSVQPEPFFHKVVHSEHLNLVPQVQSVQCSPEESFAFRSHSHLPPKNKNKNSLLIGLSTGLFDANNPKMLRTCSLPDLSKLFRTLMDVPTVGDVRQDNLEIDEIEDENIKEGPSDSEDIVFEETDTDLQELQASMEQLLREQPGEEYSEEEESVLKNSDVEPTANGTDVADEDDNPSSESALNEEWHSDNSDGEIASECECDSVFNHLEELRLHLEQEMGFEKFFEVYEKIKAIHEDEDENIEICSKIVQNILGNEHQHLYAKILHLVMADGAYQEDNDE
Conditions: at 0.1 µM.

In assay [3] the target is T2, Serine/threonine-protein kinase Nek1 (Homo sapiens). Conditions: at 1 µM.
Assay [4] addresses T3, Serine/threonine-protein kinase Nek2 (Homo sapiens) (UniProt P51955).
T3 sequence (whole entry): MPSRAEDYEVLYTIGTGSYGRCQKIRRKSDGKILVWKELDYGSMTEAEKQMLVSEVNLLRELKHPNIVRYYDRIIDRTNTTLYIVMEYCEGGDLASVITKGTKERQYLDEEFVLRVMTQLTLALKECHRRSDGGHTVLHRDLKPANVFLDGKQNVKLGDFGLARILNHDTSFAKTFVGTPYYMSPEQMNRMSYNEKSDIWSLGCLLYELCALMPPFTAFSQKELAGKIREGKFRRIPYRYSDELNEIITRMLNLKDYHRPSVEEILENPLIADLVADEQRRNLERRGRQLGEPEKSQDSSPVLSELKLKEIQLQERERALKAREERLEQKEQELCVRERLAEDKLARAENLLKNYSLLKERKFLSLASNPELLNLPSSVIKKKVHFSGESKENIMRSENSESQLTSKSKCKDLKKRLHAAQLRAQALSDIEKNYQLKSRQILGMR
Conditions: at 0.1 µM.

Assay [5] deals with T3, Serine/threonine-protein kinase Nek2 (Homo sapiens). Conditions: at 1 µM.
The target of assay [6] is Serine/threonine-protein kinase Nek6 (Homo sapiens) (UniProt Q9HC98). Particulars: at 0.1 µM.
Chain of Serine/threonine-protein kinase Nek6 (Homo sapiens) (Q9HC98 whole entry): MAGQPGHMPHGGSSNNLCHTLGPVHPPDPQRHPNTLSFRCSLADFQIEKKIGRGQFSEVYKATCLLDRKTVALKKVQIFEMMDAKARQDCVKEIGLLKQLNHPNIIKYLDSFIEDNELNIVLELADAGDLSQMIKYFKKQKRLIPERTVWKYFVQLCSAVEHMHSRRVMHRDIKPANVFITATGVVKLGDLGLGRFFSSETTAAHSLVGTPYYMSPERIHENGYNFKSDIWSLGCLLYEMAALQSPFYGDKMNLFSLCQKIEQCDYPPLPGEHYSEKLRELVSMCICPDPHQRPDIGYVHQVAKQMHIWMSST
For assay [7] the target is unchanged. Particulars: at 1 µM.
Assay [8] deals with Serine/threonine-protein kinase Nek7 (Homo sapiens) (UniProt Q8TDX7). Conditions: at 0.1 µM.
Chain of Serine/threonine-protein kinase Nek7 (Homo sapiens) (Q8TDX7 whole entry, looked up): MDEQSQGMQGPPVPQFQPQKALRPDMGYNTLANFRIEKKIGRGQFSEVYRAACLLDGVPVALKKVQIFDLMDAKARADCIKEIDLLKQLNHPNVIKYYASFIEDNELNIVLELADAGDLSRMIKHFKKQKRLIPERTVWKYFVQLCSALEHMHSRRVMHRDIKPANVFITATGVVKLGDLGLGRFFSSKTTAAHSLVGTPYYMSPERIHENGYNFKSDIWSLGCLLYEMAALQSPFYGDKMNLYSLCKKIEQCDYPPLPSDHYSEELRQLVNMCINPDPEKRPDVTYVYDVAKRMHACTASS
The target is the same in assay [9]. Conditions: at 1 µM.
The target in assay [10] is T4, Serine/threonine-protein kinase Nek9 (Homo sapiens) (UniProt Q8TD19).
T4 sequence (whole entry): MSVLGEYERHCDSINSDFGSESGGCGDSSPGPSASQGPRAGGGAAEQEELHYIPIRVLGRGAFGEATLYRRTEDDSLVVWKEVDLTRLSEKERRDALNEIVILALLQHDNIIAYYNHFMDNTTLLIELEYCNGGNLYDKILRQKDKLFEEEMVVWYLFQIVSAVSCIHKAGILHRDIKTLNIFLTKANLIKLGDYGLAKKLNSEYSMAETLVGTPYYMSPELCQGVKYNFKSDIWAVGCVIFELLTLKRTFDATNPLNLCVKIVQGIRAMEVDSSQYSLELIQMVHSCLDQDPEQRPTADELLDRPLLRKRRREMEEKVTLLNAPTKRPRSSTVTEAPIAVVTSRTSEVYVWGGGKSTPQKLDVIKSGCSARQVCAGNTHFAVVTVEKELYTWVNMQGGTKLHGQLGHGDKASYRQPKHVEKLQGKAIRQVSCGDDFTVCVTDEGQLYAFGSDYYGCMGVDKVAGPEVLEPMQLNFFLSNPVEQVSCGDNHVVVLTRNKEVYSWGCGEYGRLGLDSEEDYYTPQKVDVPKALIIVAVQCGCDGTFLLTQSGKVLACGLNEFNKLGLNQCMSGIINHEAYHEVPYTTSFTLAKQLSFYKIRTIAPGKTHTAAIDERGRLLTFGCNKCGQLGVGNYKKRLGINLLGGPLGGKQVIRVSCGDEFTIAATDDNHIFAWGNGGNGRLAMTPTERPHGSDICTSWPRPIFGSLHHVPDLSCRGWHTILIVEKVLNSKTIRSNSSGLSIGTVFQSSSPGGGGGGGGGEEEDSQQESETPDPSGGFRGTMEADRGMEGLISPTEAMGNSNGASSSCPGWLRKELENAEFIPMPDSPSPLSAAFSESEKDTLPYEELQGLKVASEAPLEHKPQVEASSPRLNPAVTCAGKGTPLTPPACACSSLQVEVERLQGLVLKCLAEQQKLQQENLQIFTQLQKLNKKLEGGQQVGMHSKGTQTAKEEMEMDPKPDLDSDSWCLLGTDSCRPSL
Conditions: at 0.1 µM.

Assay [11] concerns the target T4, Serine/threonine-protein kinase Nek9 (Homo sapiens). Particulars: at 1 µM.
Assay [12] addresses Serine/threonine-protein kinase PLK1 (Homo sapiens) (UniProt P53350). Particulars: at 0.1 µM.
Assay [13] shares this target. Particulars: at 1 µM.
Assay [14] concerns the target T5, Dual specificity protein kinase TTK (Homo sapiens) (UniProt P33981).
T5 sequence (whole entry): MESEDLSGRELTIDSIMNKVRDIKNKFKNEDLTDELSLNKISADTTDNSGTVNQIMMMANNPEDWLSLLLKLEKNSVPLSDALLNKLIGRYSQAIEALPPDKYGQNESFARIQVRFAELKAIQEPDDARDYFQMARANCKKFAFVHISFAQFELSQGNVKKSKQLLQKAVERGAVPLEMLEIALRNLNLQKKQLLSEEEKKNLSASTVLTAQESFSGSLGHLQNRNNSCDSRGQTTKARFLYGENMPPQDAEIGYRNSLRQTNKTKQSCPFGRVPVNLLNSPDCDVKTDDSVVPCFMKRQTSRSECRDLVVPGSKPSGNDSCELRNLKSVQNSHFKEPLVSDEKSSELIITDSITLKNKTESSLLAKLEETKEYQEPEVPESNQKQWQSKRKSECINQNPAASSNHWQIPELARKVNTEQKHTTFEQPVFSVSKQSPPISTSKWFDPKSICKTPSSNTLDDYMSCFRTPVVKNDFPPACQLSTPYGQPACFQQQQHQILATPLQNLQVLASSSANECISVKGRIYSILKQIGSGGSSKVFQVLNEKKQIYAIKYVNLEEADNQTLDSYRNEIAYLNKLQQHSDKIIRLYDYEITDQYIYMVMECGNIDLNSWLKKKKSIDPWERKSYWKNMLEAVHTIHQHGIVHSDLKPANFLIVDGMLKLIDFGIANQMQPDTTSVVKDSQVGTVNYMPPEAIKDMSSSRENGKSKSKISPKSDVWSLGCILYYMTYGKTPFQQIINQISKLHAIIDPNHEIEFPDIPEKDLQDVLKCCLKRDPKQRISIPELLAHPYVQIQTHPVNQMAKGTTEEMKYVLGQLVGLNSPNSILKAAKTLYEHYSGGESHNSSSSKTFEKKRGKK
Particulars: at 0.1 µM.

The test system of assay [15] is T6, Receptor-type tyrosine-protein kinase FLT3 (Homo sapiens), P36888 [D835Y].
T6 sequence (whole entry): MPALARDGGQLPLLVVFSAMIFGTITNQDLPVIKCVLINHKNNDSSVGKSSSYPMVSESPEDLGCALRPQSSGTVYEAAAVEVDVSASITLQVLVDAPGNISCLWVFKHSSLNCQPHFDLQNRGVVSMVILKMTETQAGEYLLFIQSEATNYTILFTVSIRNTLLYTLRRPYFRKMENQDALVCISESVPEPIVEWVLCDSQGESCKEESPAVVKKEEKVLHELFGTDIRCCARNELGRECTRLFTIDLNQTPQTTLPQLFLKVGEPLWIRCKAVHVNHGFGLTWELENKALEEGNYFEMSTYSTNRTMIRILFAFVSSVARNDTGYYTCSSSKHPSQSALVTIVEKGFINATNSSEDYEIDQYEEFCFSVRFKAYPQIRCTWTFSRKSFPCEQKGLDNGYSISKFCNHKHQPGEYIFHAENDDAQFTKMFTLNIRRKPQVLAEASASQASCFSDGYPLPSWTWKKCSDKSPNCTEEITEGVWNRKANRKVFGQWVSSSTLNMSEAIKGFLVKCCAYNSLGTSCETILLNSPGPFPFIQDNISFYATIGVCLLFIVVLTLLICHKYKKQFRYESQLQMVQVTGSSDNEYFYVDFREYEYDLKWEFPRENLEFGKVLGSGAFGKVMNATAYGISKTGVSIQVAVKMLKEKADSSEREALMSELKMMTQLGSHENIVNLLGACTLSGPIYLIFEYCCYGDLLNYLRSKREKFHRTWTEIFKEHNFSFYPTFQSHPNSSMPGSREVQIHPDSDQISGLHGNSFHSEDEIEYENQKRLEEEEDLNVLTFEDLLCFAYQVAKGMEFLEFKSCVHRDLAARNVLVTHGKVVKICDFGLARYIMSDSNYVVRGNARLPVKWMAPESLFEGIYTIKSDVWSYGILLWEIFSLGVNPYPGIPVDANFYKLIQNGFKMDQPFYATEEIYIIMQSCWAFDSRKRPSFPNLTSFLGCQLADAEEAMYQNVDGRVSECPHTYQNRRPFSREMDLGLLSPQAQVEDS
Particulars: at 1 µM.

The target of assay [16] is Vascular endothelial growth factor receptor 3 (Homo sapiens) (UniProt P35916). Particulars: at 0.1 µM.
Chain of Vascular endothelial growth factor receptor 3 (Homo sapiens) (P35916 whole entry): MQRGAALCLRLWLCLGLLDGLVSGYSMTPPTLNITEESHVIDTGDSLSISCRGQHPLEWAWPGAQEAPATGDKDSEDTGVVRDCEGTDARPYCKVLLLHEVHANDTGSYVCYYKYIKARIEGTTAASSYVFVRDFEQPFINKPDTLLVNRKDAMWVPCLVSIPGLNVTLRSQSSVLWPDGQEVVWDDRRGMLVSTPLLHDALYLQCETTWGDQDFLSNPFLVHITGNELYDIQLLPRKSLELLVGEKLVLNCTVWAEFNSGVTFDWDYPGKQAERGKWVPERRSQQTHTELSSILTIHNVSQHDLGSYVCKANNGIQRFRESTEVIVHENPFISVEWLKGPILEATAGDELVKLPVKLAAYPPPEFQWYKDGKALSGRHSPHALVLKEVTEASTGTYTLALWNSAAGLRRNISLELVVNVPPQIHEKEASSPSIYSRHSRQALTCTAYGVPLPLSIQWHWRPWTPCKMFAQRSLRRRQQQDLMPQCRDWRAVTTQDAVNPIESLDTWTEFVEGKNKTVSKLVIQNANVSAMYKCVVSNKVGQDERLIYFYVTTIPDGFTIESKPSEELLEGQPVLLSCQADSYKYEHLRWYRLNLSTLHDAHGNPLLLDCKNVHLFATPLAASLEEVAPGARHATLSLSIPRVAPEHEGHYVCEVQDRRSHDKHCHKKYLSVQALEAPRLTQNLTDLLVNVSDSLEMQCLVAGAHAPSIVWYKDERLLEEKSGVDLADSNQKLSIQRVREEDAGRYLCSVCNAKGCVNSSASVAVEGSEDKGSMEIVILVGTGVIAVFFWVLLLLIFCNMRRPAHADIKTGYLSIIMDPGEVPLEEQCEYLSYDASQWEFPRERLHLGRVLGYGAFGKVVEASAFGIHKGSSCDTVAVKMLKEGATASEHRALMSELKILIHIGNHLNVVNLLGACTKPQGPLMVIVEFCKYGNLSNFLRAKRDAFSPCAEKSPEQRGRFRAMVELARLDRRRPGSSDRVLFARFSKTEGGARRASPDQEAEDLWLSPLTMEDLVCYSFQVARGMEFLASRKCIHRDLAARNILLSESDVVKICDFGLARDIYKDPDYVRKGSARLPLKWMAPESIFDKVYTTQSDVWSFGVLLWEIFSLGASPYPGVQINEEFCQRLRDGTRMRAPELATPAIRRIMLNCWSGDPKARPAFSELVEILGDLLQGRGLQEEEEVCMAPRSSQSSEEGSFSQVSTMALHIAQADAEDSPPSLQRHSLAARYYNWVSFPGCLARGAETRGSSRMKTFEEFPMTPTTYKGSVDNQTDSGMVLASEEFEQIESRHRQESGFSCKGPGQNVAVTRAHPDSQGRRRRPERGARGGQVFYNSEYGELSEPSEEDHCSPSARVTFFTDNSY
Assay [17] has the same target. Conditions: at 1 µM.
In assay [18] the target is Macrophage colony-stimulating factor 1 receptor (Homo sapiens) (UniProt P07333). Particulars: at 0.1 µM.
Chain of Macrophage colony-stimulating factor 1 receptor (Homo sapiens) (P07333 whole entry): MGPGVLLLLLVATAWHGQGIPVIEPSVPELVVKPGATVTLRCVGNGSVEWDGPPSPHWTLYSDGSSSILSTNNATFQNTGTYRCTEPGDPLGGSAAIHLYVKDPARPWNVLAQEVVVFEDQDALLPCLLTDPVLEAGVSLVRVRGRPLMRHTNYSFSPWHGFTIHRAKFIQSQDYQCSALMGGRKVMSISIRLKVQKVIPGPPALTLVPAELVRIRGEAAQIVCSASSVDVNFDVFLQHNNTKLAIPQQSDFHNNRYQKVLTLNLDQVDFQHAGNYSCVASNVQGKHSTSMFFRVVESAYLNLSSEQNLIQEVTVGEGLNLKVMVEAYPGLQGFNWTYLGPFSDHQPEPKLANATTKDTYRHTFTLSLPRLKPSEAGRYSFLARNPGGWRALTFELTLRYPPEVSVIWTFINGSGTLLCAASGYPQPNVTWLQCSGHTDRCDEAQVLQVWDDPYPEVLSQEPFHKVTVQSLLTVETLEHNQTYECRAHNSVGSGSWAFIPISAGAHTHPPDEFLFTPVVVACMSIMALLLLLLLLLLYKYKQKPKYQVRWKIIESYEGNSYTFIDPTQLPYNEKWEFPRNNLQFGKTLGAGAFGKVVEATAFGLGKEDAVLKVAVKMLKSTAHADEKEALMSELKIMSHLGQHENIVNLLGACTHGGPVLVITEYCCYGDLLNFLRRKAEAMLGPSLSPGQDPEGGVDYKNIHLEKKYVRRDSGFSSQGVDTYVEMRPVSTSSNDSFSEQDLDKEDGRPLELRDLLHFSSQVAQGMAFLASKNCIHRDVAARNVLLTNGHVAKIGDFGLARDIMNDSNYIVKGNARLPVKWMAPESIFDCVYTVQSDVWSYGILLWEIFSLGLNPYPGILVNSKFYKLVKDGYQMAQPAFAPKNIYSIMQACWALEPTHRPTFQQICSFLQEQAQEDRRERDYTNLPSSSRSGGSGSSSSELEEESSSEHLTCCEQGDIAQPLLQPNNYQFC
Assay [19] has the same target. Particulars: at 1 µM.
Assay [20] deals with Tyrosine-protein kinase Fyn (Homo sapiens) (UniProt P06241). Particulars: at 0.1 µM.
Chain of Tyrosine-protein kinase Fyn (Homo sapiens) (P06241 2-537 limits assumed): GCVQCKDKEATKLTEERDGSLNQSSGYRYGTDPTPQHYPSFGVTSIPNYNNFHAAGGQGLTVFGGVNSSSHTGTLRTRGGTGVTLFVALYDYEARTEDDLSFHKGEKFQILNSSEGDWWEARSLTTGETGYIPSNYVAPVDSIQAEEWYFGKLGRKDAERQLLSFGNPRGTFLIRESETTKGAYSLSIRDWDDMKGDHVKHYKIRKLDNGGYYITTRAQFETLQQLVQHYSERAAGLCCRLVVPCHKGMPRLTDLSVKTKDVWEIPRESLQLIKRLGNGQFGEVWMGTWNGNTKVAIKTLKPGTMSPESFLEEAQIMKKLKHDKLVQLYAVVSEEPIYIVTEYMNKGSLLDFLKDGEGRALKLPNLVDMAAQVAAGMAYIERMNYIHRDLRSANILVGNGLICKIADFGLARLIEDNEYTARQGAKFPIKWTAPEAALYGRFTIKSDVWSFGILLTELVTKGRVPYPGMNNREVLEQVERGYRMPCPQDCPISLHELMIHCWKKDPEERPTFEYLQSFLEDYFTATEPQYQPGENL

Chain of Serine/threonine-protein kinase PLK1 (Homo sapiens) (P53350 whole entry): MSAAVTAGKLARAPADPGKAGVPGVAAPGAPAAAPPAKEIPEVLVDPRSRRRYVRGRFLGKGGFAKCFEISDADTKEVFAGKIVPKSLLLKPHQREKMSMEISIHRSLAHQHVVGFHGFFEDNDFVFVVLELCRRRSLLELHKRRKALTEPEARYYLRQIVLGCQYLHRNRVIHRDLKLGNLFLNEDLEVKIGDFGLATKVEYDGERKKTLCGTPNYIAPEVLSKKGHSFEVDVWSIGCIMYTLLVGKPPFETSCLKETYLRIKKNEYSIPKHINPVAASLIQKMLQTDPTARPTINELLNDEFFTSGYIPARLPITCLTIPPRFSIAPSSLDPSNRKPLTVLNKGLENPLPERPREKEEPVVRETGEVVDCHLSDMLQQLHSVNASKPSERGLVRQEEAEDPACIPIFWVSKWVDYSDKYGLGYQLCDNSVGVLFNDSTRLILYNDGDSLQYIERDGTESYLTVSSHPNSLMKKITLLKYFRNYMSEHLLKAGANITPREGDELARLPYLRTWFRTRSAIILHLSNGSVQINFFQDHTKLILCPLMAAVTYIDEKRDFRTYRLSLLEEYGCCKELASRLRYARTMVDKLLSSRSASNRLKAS

Regarding `O=C1Nc2ccccc2/C1=C/Nc1ccc2[nH]c(=O)[nH]c2c1`, the inhibition in assay [1] is 23.3%; in [2], 2.99%; in [3] it was 2.85%; in [4], 5.3%; in assay [5] it was 5.56%; in [6], 2.8%. For the same compound, the inhibition in assay [7] was 4.32%; in assay [8], 6.08%; in assay [9], 4.96%; in assay [10], 9.7%; in assay [11], 15.6%; in assay [12] it was 5.67%. The inhibition worked out at 3.82% in assay [13]; 15.4% in assay [14]; 65.9% in assay [15]; 4.3% in assay [16]; 26.6% in assay [17]; 11.9% in assay [18]. The inhibition in assay [19] was found to be 48.2%; in assay [20], 4.36%.

In the case of `Cc1ccc2c(-c3ccnc(Nc4ccc5c(c4)OCCO5)n3)c(-c3ccc(C(F)(F)F)cc3)nn2n1`, the inhibition is -0.03% in [1]; 0.53% in assay [2]; 1.72% in [3]; 1.37% in [4]; 1.37% in assay [5]; 0.53% in assay [6]. Besides, the inhibition in [7] is -0.1%; in [8], -0.01%; in assay [9], 0%; in assay [10], 1.38%; in assay [11], 1.95%; in assay [12], -2.52%. Further, the inhibition in assay [13] is 2.75%; in assay [14], 4.62%; in assay [15] it was -0.37%; in assay [16], -1.78%; in [17], 2.51%; in assay [18] it was -1.16%. In addition, the values for the inhibition in [19] and in assay [20] were 14.6% and 1.42%, respectively.
